About 79,000 compounds went through this panel and 15% of them were active in at least one assay; those are over-represented in the sample as a whole. Values without a mark were called inactive. Calls of active or inactive are those of the source. No stated cut-off is given here; in the data, active means growth inhibition above about 70%; inactive means the rest.
Columns and labels:
[1] = NCI Yeast Anticancer Drug Screen. Data for the rad52 strain (AID 147);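 further: 0% = growth of vehicle-treated control cultures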; details: S. cerevisiae rad52 mutant growth inhibition, active compounds read high
Outline: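 Measured: yeast growth inhibition. System: strain with a defined DNA damage repair alteration. Reference: vehicle-treated control cultures.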

[2] = NCI Yeast Anticancer Drug Screen. Data for the wt1 strain (AID 149);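 further: 0% = growth of vehicle-treated wt1 cultures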; details: S. cerevisiae wt1 strain (SPY 50644) growth inhibition, active compounds read high
Outline: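 Vehicle-normalised growth inhibition; strain wt1; compound exposure.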

[3] = NCI Yeast Anticancer Drug Screen. Data for the rad50EPP+ strain (AID 151);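 further: 0% = growth of vehicle-treated control cultures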; details: S. cerevisiae rad50 mutant strain, active compounds read high
Outline: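 One strain with a rad50 alteration (rad50EPP+) was compound-treated, its growth then compared to that of vehicle controls.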

[4] = NCI Yeast Anticancer Drug Screen. Data for the mgt1 strain (AID 153); details: S. cerevisiae mgt1 mutant growth inhibition, active compounds read high
Outline: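 After exposure of the mgt1 yeast mutant to compound, growth was measured and reported as inhibition compared with vehicle controls.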

[5] = NCI Yeast Anticancer Drug Screen. Data for the rad50 strain (AID 155);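 further: 0% = growth of vehicle-only cultures of the same strain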; details: S. cerevisiae rad50 strain growth inhibition, active compounds read high
Outline: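 A DNA repair-deficient yeast mutant serves as the test organism; compound-induced growth inhibition is calculated against vehicle-treated cells.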

[6] = NCI Yeast Anticancer Drug Screen. Data for the mec2-1 strain (AID 157); details: S. cerevisiae mec2-1 strain, active compounds read high
Outline: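 Test agents were screened against the mec2-1 yeast strain, with defined DNA repair or cell cycle alteration. Growth was scored as inhibition against vehicle-only controls.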

[7] = NCI Yeast Anticancer Drug Screen. Data for the rad14 strain (AID 159);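 further: 0% = growth of vehicle-treated control cultures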; details: S. cerevisiae rad14 strain growth inhibition, active compounds read high
Outline: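 Vehicle-treated cultures served as the baseline for growth inhibition of a DNA repair-mutant yeast strain exposed to each compound.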

[8] = NCI Yeast Anticancer Drug Screen. Data for the sgs1 mgt1 strain (AID 161);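 further: 0% = growth of cultures given vehicle only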; details: S. cerevisiae sgs1 mgt1 strain, active compounds read high
Outline: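 Genetically altered yeast, compound exposure, growth inhibition relative to vehicle.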

[9] = NCI Yeast Anticancer Drug Screen. Data for the CLN2oe strain (AID 163);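 further: 0% = growth of vehicle-only control cultures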; details: S. cerevisiae CLN2oe strain, active compounds read high
Outline: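 Here, growth inhibition in a cell-cycle-altered yeast strain after compound exposure was quantified against vehicle control growth.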

[10] = NCI Yeast Anticancer Drug Screen. Data for the cln2 rad14 strain (AID 165);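 further: 0% = growth equal to vehicle treated cultures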; details: S. cerevisiae cln2 rad14 strain, active compounds read high
Outline: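 Growth of compound-exposed yeast (cln2 rad14 genotype) measured and expressed as inhibition relative to vehicle.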

[11] = NCI Yeast Anticancer Drug Screen. Data for the bub3 strain (AID 167); details: S. cerevisiae bub3 mutant strain, active compounds read high
Outline: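 Inhibition values come from growth of compound-treated mutant yeast normalised to vehicle-treated controls.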

[12] = NCI Yeast Anticancer Drug Screen. Data for the wt2 strain (AID 169);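 further: 0% = growth of vehicle-treated yeast cultures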; details: S. cerevisiae wt2 strain growth inhibition, active compounds read high
Outline: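 Genetically defined yeast strains from a DNA-repair/cell-cycle panel were used. Compound-exposed yeast growth was measured, and the inhibition was calculated relative to vehicle treatment.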

[13] = NCI Yeast Anticancer Drug Screen. Data for the mlh1 strain (AID 171);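 further: 0% = growth of vehicle-treated control cultures of the same strain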; details: S. cerevisiae mlh1 strain growth inhibition, active compounds read high
Outline: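 Here the genetically defined yeast mutant is grown with each compound, and the extent to which its growth falls below that of vehicle-exposed cells is reported.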

[14] = NCI Yeast Anticancer Drug Screen. Data for the sgs1 strain (AID 173);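 further: 0% = growth of vehicle-only control cultures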; details: S. cerevisiae sgs1 mutant, active compounds read high
Outline: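 Relative growth inhibition, referenced to vehicle, was determined in a yeast strain with a defined alteration affecting DNA damage repair or cell cycle control after compound exposure.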

[15] = NCI Yeast Anticancer Drug Screen. Data for the mlh1 rad18 strain (AID 175); details: S. cerevisiae mlh1 rad18 strain growth inhibition, active compounds read high
Outline: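 In this whole-cell yeast screen, a strain with altered DNA damage repair is challenged with compound, and its growth is measured against matched vehicle-treated controls.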

[16] = NCI Yeast Anticancer Drug Screen. Data for the rad18 strain (AID 177); details: S. cerevisiae rad18 mutant growth inhibition, active compounds read high
Outline: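 Screen uses a yeast strain with a defined lesion in DNA damage repair; compound effect is read as loss of growth compared to untreated vehicle cultures.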

[17] = at 5.0 µM (retest, dose inferred, filed as 0.5)
[18] = at 50.0 µM (retest, dose inferred, filed as 5.0)

Question: Which growth inhibition ([1]; at 1.2 µM) does the source give for `CCCCCCCCCCCCCCCCCCNC` here?
Answer: 15%

Question: And the growth inhibition ([1]; at 3.7 µM)?
Answer: -4%

Question: What about the growth inhibition ([1]; at 11.0 µM) of the same compound?
Answer: 0%

Question: And the growth inhibition ([1]; at 33.0 µM)?
Answer: 14%

Question: What about the growth inhibition ([1]; at 100.0 µM) of the same compound?
Answer: 95% (active)

Question: What about the growth inhibition ([2]; at 1.2 µM) of the same compound?
Answer: 5%

Question: And the growth inhibition ([2]; at 3.7 µM)?
Answer: 17%

Question: And the growth inhibition ([2]; at 11.0 µM)?
Answer: 12%

Question: And the growth inhibition ([2]; at 33.0 µM)?
Answer: 15%

Question: What about the growth inhibition ([2]; at 100.0 µM) of the same compound?
Answer: 86% (active)

Question: And the growth inhibition ([3]; at 1.2 µM)?
Answer: 14%

Question: And the growth inhibition ([3]; at 3.7 µM)?
Answer: 10%

Question: What about the growth inhibition ([3]; at 11.0 µM) of the same compound?
Answer: 8%

Question: What about the growth inhibition ([3]; at 33.0 µM) of the same compound?
Answer: 48%

Question: What about the growth inhibition ([3]; at 100.0 µM) of the same compound?
Answer: 89% (active)

Question: What about the growth inhibition ([4]; at 1.2 µM) of the same compound?
Answer: 17%

Question: And the growth inhibition ([4]; at 3.7 µM)?
Answer: 25%

Question: What about the growth inhibition ([4]; at 11.0 µM) of the same compound?
Answer: 21%

Question: And the growth inhibition ([4]; at 33.0 µM)?
Answer: 26%

Question: What about the growth inhibition ([4]; at 100.0 µM) of the same compound?
Answer: 96% (active)

Question: And the growth inhibition ([5]; at 1.2 µM)?
Answer: -10%

Question: What about the growth inhibition ([5]; at 3.7 µM) of the same compound?
Answer: 1%

Question: What about the growth inhibition [5, 17] of the same compound?
Answer: 34%

Question: What about the growth inhibition ([5]; at 11.0 µM) of the same compound?
Answer: -2%

Question: What about the growth inhibition ([5]; at 33.0 µM) of the same compound?
Answer: 17%

Question: What about the growth inhibition [5, 18] of the same compound?
Answer: 90% (active)

Question: And the growth inhibition ([5]; at 50.0 µM)?
Answer: 68.5%

Question: What about the growth inhibition ([5]; at 100.0 µM) of the same compound?
Answer: 87% (active)

Question: And the growth inhibition ([6]; at 1.2 µM)?
Answer: 14%

Question: And the growth inhibition ([6]; at 3.7 µM)?
Answer: 3%

Question: What about the growth inhibition [6, 17] of the same compound?
Answer: 50%

Question: And the growth inhibition ([6]; at 11.0 µM)?
Answer: -3%

Question: And the growth inhibition ([6]; at 33.0 µM)?
Answer: 18%

Question: And the growth inhibition [6, 18]?
Answer: 95% (active)

Question: What about the growth inhibition ([6]; at 50.0 µM) of the same compound?
Answer: 69%

Question: What about the growth inhibition ([6]; at 100.0 µM) of the same compound?
Answer: 96% (active)

Question: And the growth inhibition ([7]; at 1.2 µM)?
Answer: -22%

Question: What about the growth inhibition ([7]; at 3.7 µM) of the same compound?
Answer: -16%

Question: What about the growth inhibition ([7]; at 11.0 µM) of the same compound?
Answer: -16%

Question: And the growth inhibition ([7]; at 33.0 µM)?
Answer: -9%

Question: What about the growth inhibition ([7]; at 100.0 µM) of the same compound?
Answer: 75% (active)

Question: What about the growth inhibition [8, 17] of the same compound?
Answer: -6%

Question: And the growth inhibition [8, 18]?
Answer: 97% (active)

Question: What about the growth inhibition ([8]; at 50.0 µM) of the same compound?
Answer: 81.2% (active)

Question: What about the growth inhibition ([9]; at 1.2 µM) of the same compound?
Answer: 13%

Question: What about the growth inhibition ([9]; at 3.7 µM) of the same compound?
Answer: 19%

Question: What about the growth inhibition ([9]; at 11.0 µM) of the same compound?
Answer: 2%

Question: What about the growth inhibition ([9]; at 33.0 µM) of the same compound?
Answer: -4%

Question: And the growth inhibition ([9]; at 100.0 µM)?
Answer: 77% (active)

Question: What about the growth inhibition [10, 17] of the same compound?
Answer: 32%

Question: What about the growth inhibition [10, 18] of the same compound?
Answer: 92% (active)

Question: What about the growth inhibition ([10]; at 50.0 µM) of the same compound?
Answer: 8.1%

Question: What about the growth inhibition ([11]; at 1.2 µM) of the same compound?
Answer: 12%

Question: And the growth inhibition ([11]; at 3.7 µM)?
Answer: 15%

Question: And the growth inhibition [11, 17]?
Answer: 50%

Question: And the growth inhibition ([11]; at 11.0 µM)?
Answer: 32%

Question: What about the growth inhibition ([11]; at 33.0 µM) of the same compound?
Answer: 20%

Question: What about the growth inhibition [11, 18] of the same compound?
Answer: 96% (active)

Question: And the growth inhibition ([11]; at 50.0 µM)?
Answer: 87.1% (active)

Question: And the growth inhibition ([11]; at 100.0 µM)?
Answer: 94% (active)

Question: And the growth inhibition ([12]; at 1.2 µM)?
Answer: -35%

Question: And the growth inhibition ([12]; at 3.7 µM)?
Answer: -17%

Question: And the growth inhibition ([12]; at 11.0 µM)?
Answer: -40%

Question: What about the growth inhibition ([12]; at 33.0 µM) of the same compound?
Answer: -24%

Question: What about the growth inhibition ([12]; at 100.0 µM) of the same compound?
Answer: 82% (active)

Question: And the growth inhibition ([13]; at 1.2 µM)?
Answer: -26%

Question: And the growth inhibition ([13]; at 3.7 µM)?
Answer: -10%

Question: What about the growth inhibition ([13]; at 11.0 µM) of the same compound?
Answer: -8%

Question: What about the growth inhibition ([13]; at 33.0 µM) of the same compound?
Answer: -40%

Question: What about the growth inhibition ([13]; at 100.0 µM) of the same compound?
Answer: 70% (active)

Question: What about the growth inhibition ([14]; at 1.2 µM) of the same compound?
Answer: -9%

Question: And the growth inhibition ([14]; at 3.7 µM)?
Answer: -27%

Question: And the growth inhibition ([14]; at 11.0 µM)?
Answer: -27%

Question: What about the growth inhibition ([14]; at 33.0 µM) of the same compound?
Answer: -16%

Question: What about the growth inhibition ([14]; at 100.0 µM) of the same compound?
Answer: 87% (active)

Question: And the growth inhibition [15, 17]?
Answer: 41%

Question: And the growth inhibition [15, 18]?
Answer: 94% (active)

Question: What about the growth inhibition ([15]; at 50.0 µM) of the same compound?
Answer: 61.3%

Question: And the growth inhibition ([16]; at 1.2 µM)?
Answer: 17%

Question: What about the growth inhibition ([16]; at 3.7 µM) of the same compound?
Answer: 7%

Question: And the growth inhibition ([16]; at 11.0 µM)?
Answer: 7%

Question: What about the growth inhibition ([16]; at 33.0 µM) of the same compound?
Answer: 18%

Question: What about the growth inhibition ([16]; at 100.0 µM) of the same compound?
Answer: 88% (active)

Reference: PubChem BioAssay (NCI)
